± gives the standard deviation of the averaged measurements.

In one assay the test system is Drosophila ezoana antennal basiconic sensillum ab1. As to the kind of experiment: odor-evoked OSN spike response (post minus pre-stimulus); higher = stronger neuronal excitation. As to conditions: odor dilution: 10^-4. Summed up:
(§1)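 Spike frequency was compared between 1-second windows before and after each stimulus in Auto Spike software. That change, averaged over replicate sensilla, is the response. Each stimulus was a 500 ms air pulse over filter paper carrying 10 µl of odorant at 10^−4 in mineral oil or DMSO, delivered into a humidified, charcoal-filtered 1.5 l min^−1 stream. A tungsten electrode recorded at the base of antennal basiconic sensilla of restrained adult flies, with up to 3 sensilla per fly.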
As to `COC(=O)c1ccccc1O` [Methyl salicylate], the “odor-evoked OSN spike response” value is 52.1 ± 33 spikes/s.
Turning to `CCCCCOC(C)=O` [pentyl acetate], the “odor-evoked OSN spike response” value came out at 62.6 ± 43 spikes/s.
The same measure, in the same setting: the value for `CC(O)C(C)O` (stereo unspecified) [2,3-Butanediol] was 68.2 ± 35 spikes/s; that for `CCOC(=O)C(C)O` (stereo unspecified) [Ethyl lactate] was 70.3 ± 53 spikes/s.
Still for that read-out and setting: the value for `CCCC(=O)CC` [3-hexanone] was 59.3 ± 31 spikes/s; that for `CCOC(C)=O` [Ethyl acetate] was 56.4 ± 35 spikes/s.
In the case of `CC(=O)C(C)O` (stereo unspecified) [acetoin], the “odor-evoked OSN spike response” value was determined as 79.9 ± 48 spikes/s.

A further assay deals with Drosophila ezoana antennal basiconic sensillum ab2. The description is as above. As to conditions: odor dilution: 10^-4. Summed up:
as §1
For the compound `CCOC(=O)c1ccccc1` [ethyl benzoate], the “odor-evoked OSN spike response” value worked out at 69.5 ± 30 spikes/s.
For `CCCCCCCC/C=C\CCCCCCCC(=O)O` [Oleic acid], the “odor-evoked OSN spike response” value is 43.9 ± 26 spikes/s.
On the same count and under the same terms, the value for `CCCC(=O)OCc1ccccc1` [benzyl butyrate] was 43.7 ± 32 spikes/s.
The same measure, in the same setting: for `C/C=C/C(=O)OCC` [Ethyl crotonate] the value was 61.5 ± 39 spikes/s; for `CC(C)OC(=O)c1ccccc1` [isopropyl benzoate], 91.2 ± 45 spikes/s.
Regarding `COC(=O)c1ccccc1` [methyl benzoate], the “odor-evoked OSN spike response” value was found to be 55.9 ± 36 spikes/s.
Same read-out and setting: for `CCOC(=O)CC(C)O` (stereo unspecified) [Ethyl-3-hydroxybutyrate] the value was 60.9 ± 32 spikes/s.

The subject of another assay is Drosophila ezoana antennal basiconic sensillum ab3. The description is as above. The note with it: odor dilution: 10^-4. Summed up: as §1
As for `CCc1ccc(O)c(OC)c1` [4-Ethylguaiacol], the “odor-evoked OSN spike response” value turned out to be 57.6 ± 32 spikes/s.
On to `CCCOC(C)=O` [propyl acetate], for which the “odor-evoked OSN spike response” value is 50 ± 27 spikes/s.
For the compound `CCCCC(C)=O` [2-hexanone], the “odor-evoked OSN spike response” value was found to be 52.9 ± 26 spikes/s.
On the same count and under the same terms, the value for `CCOC(=O)c1ccccc1` [ethyl benzoate] was 64 ± 27 spikes/s; that for `CCCCCCCC(C)O` (stereo unspecified) [2-nonanol] was 55 ± 26 spikes/s; that for `COC(=O)c1ccccc1O` [Methyl salicylate] was 64.8 ± 22 spikes/s.
On to `CC(C)=CCCC(C)=CC=O` (mixture of isomers) [citral], for which the “odor-evoked OSN spike response” value amounted to 52.2 ± 25 spikes/s.
On the same count and under the same terms, the value for `CCCCCOC(C)=O` [pentyl acetate] was 120 ± 29 spikes/s.
In the case of `CCCCCC(=O)OCC` [ethyl hexanoate], the “odor-evoked OSN spike response” value came out at 141 ± 28 spikes/s.
Still for that read-out and setting: for `CCCCC(C)O` (stereo unspecified) [2-hexanol] the value was 55 ± 32 spikes/s.
As for `CC(O)C(C)O` (stereo unspecified) [2,3-Butanediol], the “odor-evoked OSN spike response” value was determined as 51.5 ± 25 spikes/s.
Consider `CCCCCCO` [1-hexanol], for which the “odor-evoked OSN spike response” value turned out to be 53 ± 23 spikes/s.
`CCOC(=O)C(C)O` (stereo unspecified) [Ethyl lactate]: the “odor-evoked OSN spike response” value worked out at 129 ± 36 spikes/s.
The same measure, in the same setting: the value for `CCCC(=O)CC` [3-hexanone] was 52 ± 27 spikes/s; that for `CCCCCC(C)=O` [2-heptanone] was 64.7 ± 28 spikes/s; that for `CC(=O)OCCC(C)C` [Isopentyl acetate] was 55.5 ± 29 spikes/s.
Regarding `CCCCCCOC(C)=O` [Hexyl acetate], the “odor-evoked OSN spike response” value turned out to be 121 ± 33 spikes/s.
Still for that read-out and setting: for `CCCCCCCC(C)=O` [2-nonanone] the value was 57.8 ± 38 spikes/s; for `CC(C)OC(=O)c1ccccc1` [isopropyl benzoate], 54.9 ± 29 spikes/s; for `CCOC(C)=O` [Ethyl acetate], 60.2 ± 27 spikes/s.
On the same count and under the same terms, the value for `CC(=O)C(C)O` (stereo unspecified) [acetoin] was 135 ± 51 spikes/s; that for `CCOC(=O)CC(C)O` (stereo unspecified) [Ethyl-3-hydroxybutyrate] was 133 ± 55 spikes/s.

Another assay has as its system Drosophila ezoana antennal basiconic sensillum ab8. The description is as above. As to conditions: odor dilution: 10^-4. Put shortly: as §1
Take `OCCc1ccccc1` [2-phenylethanol]: the “odor-evoked OSN spike response” value stood at 63.9 ± 26 spikes/s.
Consider `CCCOC(C)=O` [propyl acetate], for which the “odor-evoked OSN spike response” value is 51 ± 32 spikes/s.
For `C=CC(O)CCCCC` (stereo unspecified) [1-octen-3-ol], the “odor-evoked OSN spike response” value worked out at 118 ± 51 spikes/s.
Same read-out and setting: the value for `CCCCCOC(C)=O` [pentyl acetate] was 122 ± 45 spikes/s.
`CCC(=O)OCCC(C)C` [Isopentyl propionate]: the “odor-evoked OSN spike response” value turned out to be 79 ± 39 spikes/s.
Take `CC(C)CCO` [Isopentyl alcohol]: the “odor-evoked OSN spike response” value was 65.8 ± 25 spikes/s.
In the case of `CCCCCC(=O)OCC` [ethyl hexanoate], the “odor-evoked OSN spike response” value is 77.2 ± 32 spikes/s.
Still for that read-out and setting: for `CCCCCCO` [1-hexanol] the value was 176 ± 44 spikes/s; for `CCOC(=O)C(C)O` (stereo unspecified) [Ethyl lactate], 51.4 ± 27 spikes/s; for `CCCCCC(C)=O` [2-heptanone], 54.2 ± 25 spikes/s.
On the same count and under the same terms, the value for `CC(=O)OCCC(C)C` [Isopentyl acetate] was 73.6 ± 38 spikes/s; that for `CCCCCCOC(C)=O` [Hexyl acetate] was 88.7 ± 39 spikes/s.
Take `CC(=O)c1ccccc1` [Acetophenone]: the “odor-evoked OSN spike response” value was 71.8 ± 25 spikes/s.
On the same count and under the same terms, the value for `CCCC(O)CC` (stereo unspecified) [3-hexanol] was 52.3 ± 27 spikes/s; that for `CCOC(=O)CC(C)O` (stereo unspecified) [Ethyl-3-hydroxybutyrate] was 108 ± 45 spikes/s.

The next assay relates to Drosophila ezoana antennal basiconic sensillum ab9. Described as above. As to conditions: odor dilution: 10^-4. Put shortly:
as §1
As to `CCCOC(C)=O` [propyl acetate], the “odor-evoked OSN spike response” value worked out at 60.9 ± 37 spikes/s.
Consider `CCOC(=O)c1ccccc1` [ethyl benzoate], for which the “odor-evoked OSN spike response” value is 105 ± 28 spikes/s.
Take `C=CC(O)CCCCC` (stereo unspecified) [1-octen-3-ol]: the “odor-evoked OSN spike response” value came out at 50.6 ± 26 spikes/s.
For `CC(C)=CCCC(C)=CC=O` (mixture of isomers) [citral], the “odor-evoked OSN spike response” value turned out to be 55.8 ± 30 spikes/s.
Same read-out and setting: for `CCCCCOC(C)=O` [pentyl acetate] the value was 67.9 ± 29 spikes/s; for `CCC(=O)OCCC(C)C` [Isopentyl propionate], 66.7 ± 31 spikes/s.
On the same count and under the same terms, for `CCCCCC(=O)OCC` [ethyl hexanoate] the value was 56.8 ± 31 spikes/s.
Same read-out and setting: for `CCOC(=O)C(C)O` (stereo unspecified) [Ethyl lactate] the value was 66.3 ± 26 spikes/s; for `CCCC(=O)CC` [3-hexanone], 51.3 ± 35 spikes/s; for `CCCC(=O)OCc1ccccc1` [benzyl butyrate], 56.9 ± 30 spikes/s.
As to `COc1ccccc1O` [guaiacol], the “odor-evoked OSN spike response” value was found to be 50.8 ± 26 spikes/s.
The same measure, in the same setting: for `CC(=O)OCCC(C)C` [Isopentyl acetate] the value was 56.7 ± 36 spikes/s.
Same read-out and setting: for `C/C=C/C(=O)OCC` [Ethyl crotonate] the value was 50.1 ± 30 spikes/s; for `CC(C)OC(=O)c1ccccc1` [isopropyl benzoate], 58.6 ± 20 spikes/s; for `CC(=O)c1ccccc1` [Acetophenone], 68.3 ± 26 spikes/s.
Still for that read-out and setting: for `CC(=O)C(C)O` (stereo unspecified) [acetoin] the value was 57.3 ± 30 spikes/s.
On to `COC(=O)c1ccccc1` [methyl benzoate], for which the “odor-evoked OSN spike response” value is 125 ± 48 spikes/s.
Take `CCOC(=O)CC(C)O` (stereo unspecified) [Ethyl-3-hydroxybutyrate]: the “odor-evoked OSN spike response” value amounted to 59.2 ± 23 spikes/s.

For the next assay, the system named is Drosophila virilis antennal basiconic sensillum AB1. The description is as above. The note with it: odor dilution: 10^-4. Put shortly:
as §1
With `COC(=O)c1ccccc1O` [Methyl salicylate], the “odor-evoked OSN spike response” value amounted to 49 ± 22 spikes/s.
With `CC(O)C(C)O` (stereo unspecified) [2,3-Butanediol], the “odor-evoked OSN spike response” value is 71.5 ± 10 spikes/s.
Turning to `CCOC(=O)C(C)O` (stereo unspecified) [Ethyl lactate], the “odor-evoked OSN spike response” value came to 128 ± 32 spikes/s.
Take `CCCC(=O)CC` [3-hexanone]: the “odor-evoked OSN spike response” value was found to be 76 ± 7.4 spikes/s.
The same measure, in the same setting: for `CCOC(C)=O` [Ethyl acetate] the value was 69.2 ± 27 spikes/s.
Take `CC(=O)C(C)O` (stereo unspecified) [acetoin]: the “odor-evoked OSN spike response” value amounted to 82.8 ± 39 spikes/s.
The same measure, in the same setting: the value for `CCOC(=O)CC(C)O` (stereo unspecified) [Ethyl-3-hydroxybutyrate] was 70.5 ± 24 spikes/s.

For the origin of these results see the supplement of paper PMC10477191.
